# DRD3 antagonist: antagonists of human D3 dopamine receptor; D3R cells, DiscoveRx beta-arrestin luminescence, antagonist mode; active compounds read low; max response, negative = inhibition, %; hit rate 2.5% among 360,000; AID 652054; in the data active means max response below about -50%; inconclusive means no clear call, values can overlap the other calls; further: on the % scale 0 is the no-effect control and ±100 the full control effect
#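 Cells plated overnight at 1500 cells/well, then exposed to library compounds with dopamine controls for 90 minutes at 37 degrees C. DiscoveRx reagent added for 30–60 minutes at room temperature; luminescence read, quantitative HTS format.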
# RGS4 inhibitor: human RGS4 inhibition. Potency, µM (doses to about 114 µM), for the others: at the top dose activity change, negative = inhibition, actives largely listed as inhibitors. Transcreener GDP fluorescence polarization, RGS4-accelerated GTP hydrolysis. hit rate 0.039% among 390,000. P49798; further: potency means the concentration at half of the fitted maximal effect; on the % scale 0 is the no-effect control and ±100 the full control effect; nearly all actives have a fitted effect of over 75% in size
#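 MLSMR compounds (23 nl, pin-transferred) preincubated 10 min at room temperature with a 500nM (2x) first reagent, then RGS4 at 900nM (2x) plus Transcreener GDP mix added; fluorescence polarization (620/688 nm) read before and after 90 min at 30 °C.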
# PTHR1 agonist: PTHR1 (human) receptor agonism | Q03431 | HEK293 GP2 PTHR1 cells, GloSensor cAMP luminescence, 1 h | Potency, µM (highest dose often 115 µM), without a hit: at the highest dose activation, most hits filed as activators | hit rate 0.075% among 410,000 | AID 743266; further: potency means the concentration at half of the fitted maximal effect; nearly all actives have a fitted effect of over 55% in size
# Target sequence (Q03431 whole entry, looked up): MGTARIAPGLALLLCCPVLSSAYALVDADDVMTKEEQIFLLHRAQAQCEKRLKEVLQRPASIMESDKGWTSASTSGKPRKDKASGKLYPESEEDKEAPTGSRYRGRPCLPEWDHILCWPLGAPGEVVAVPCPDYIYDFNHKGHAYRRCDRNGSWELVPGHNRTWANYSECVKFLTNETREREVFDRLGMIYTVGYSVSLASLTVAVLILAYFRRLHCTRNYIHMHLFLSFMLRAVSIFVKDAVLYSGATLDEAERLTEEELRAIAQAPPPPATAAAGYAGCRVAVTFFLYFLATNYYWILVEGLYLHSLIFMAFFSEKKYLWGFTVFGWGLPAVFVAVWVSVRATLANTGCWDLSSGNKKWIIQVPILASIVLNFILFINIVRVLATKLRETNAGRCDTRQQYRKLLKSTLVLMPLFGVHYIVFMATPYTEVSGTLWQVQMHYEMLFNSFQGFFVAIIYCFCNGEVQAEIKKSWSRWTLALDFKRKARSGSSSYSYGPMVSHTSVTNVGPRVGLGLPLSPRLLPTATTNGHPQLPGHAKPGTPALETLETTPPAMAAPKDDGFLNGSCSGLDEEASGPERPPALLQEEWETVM
#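 HEK-293-derived GP2 cells expressing PTHR1 and a GloSensor cAMP reporter, 3,000/well, plated overnight, given luciferin plus IBMX (each 0.5 mM as added) for 1 h at 37 °C, then compound for 1 h at 37 °C. Luminescence was read after 15 min at room temperature.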
# BRCA1 expr act: increases BRCA1 expression; MCF7-BRCA1-FFLuc reporter, luminescence, 48 h; response scale: scaled: vehicle 0%, 10 µM genistein 100%; Potency, µM (highest dose often 46.1 µM), for the others: at the top dose activation, actives largely listed as activators; hit rate 1.1% among 380,000; AID 624202; further: potency means the concentration at half of the fitted maximal effect; nearly all actives have a fitted effect of over 80% in size
#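 Reporter cells (MCF7, BRCA1 promoter-firefly luciferase) received library compounds across a concentration series for 48 h. End-point luminescence was measured and concentration-effect curves derived after normalization.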
# D3 ag: D3 dopamine receptor (human) agonism; P35462; D3R DiscoveRx beta-arrestin cells, luminescence, 90 min; max activation, %; hit rate 0.58% among 410,000; AID 652048; in the data active means max activation above about 30%; further: 0% is about no effect
#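 Agonist mode: compounds and dopamine controls were applied to plated cells for 90 min at 37 degrees C after an overnight attachment at 1500 cells/well. Luminescent read-out followed 30 - 60 minutes at room temperature with DiscoveRx detection reagent.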
# B2AR arrestin: recruits beta-arrestin to the human beta2-adrenergic receptor; hit rate 0.02% among 330,000; beta-arrestin recruitment to beta2AR, cell-based reporter; Potency, µM (top dose mostly 46.1 µM), for inactives: at the highest dose activation, usual class: activators; P07550;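 further: potency means the concentration at half of the fitted maximal effect; 0% = DMSO controls and full agonism = EC100 isoproterenol or metaproterenol; nearly all actives have a fitted effect of over 65% in size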
# * hit, by the source's call; i = inactive; ? = inconclusive; / = not tested or not shown; ! = a repeat was not active; [ ] = another dose, or the depositor's remark. Hits are enriched below; roughly 3.7% of the tested compounds scored in any of these assays. Unless noted, the call rests on the fitted dose curve; in most records, active means well fitted curve in the direction sought with a large enough effect; inconclusive means small, poorly fitted or top-dose-only effect, or another doubt; inactive means no such curve, though single readings can be large; an effect the other way counts as inactive or inconclusive.
SMILES,DRD3 antagonist,RGS4 inhibitor,PTHR1 agonist,BRCA1 expr act,D3 ag,B2AR arrestin
COc1ccc(NC(=O)Cn2c3ncccc3c(=O)n2-c2ccc(C)c(C)c2)c(OC)c1,/,0%,3%,/,7,/
CSc1nc2ccc(NC(=O)c3cccs3)cc2s1,-20,-13%,-9%,4.5µM*,-16,0%
COC(=O)c1sccc1NC(=O)COc1ccc(C)cc1,-75*,17%,?,36%,-3,0%
CCOc1cc2c(cc1O)C(=NO)CC1C2CCC2(C)C(O)CCC12 (stereo not drawn),-18,-32%,i,?,8,/
O=C(Cn1cc(SCc2ccc(Cl)cc2)c2ccccc21)N1CCCC1,/,12%,-55%,/,-33,/
CN(C)c1nc(N/N=C/c2ccccc2O)nc(Nc2ccc(F)cc2)n1,-85*,-20%,-1%,-83%,-36,?
Cc1cccc(CNC(=O)c2ccc3nc(Cc4ccccc4F)oc3c2)n1,-15,-4%,-45%,13µM*,-4,-1%
O=C(NCc1ccccc1)C(CCc1ccccc1)n1c(=O)c(-c2ccccc2)nc2ccccc21 (stereo not drawn),-71*,/,i,/,-15,/
Cc1cccc(NC(=O)CCC(=O)N/N=C/c2cc([N+](=O)[O-])ccc2O)c1,?,-3%,i,-78%,-11,0%
COc1cc(NC(=O)c2cccc(C)c2)ccc1NC(=O)c1cc2ccccc2o1,9,-10%,-20%,-40%,8,0%
Cc1ccc(-c2cnc(C(O)c3c(C)cccc3C)[nH]2)cc1 (stereo not drawn),-55*,/,-21%,0%,-12,/
COc1cccc(-n2c(=O)c3c4c(sc3n(Cc3ccc(C)cc3)c2=O)CCCC4)c1,/,13%,-96%,/,-10,/
O=C(CN1CCN(S(=O)(=O)/C=C/c2ccccc2)CC1)Nc1ccccc1N1CCOCC1,17,0%,0%,-3%,10,-1%
CCOc1ccc(N(CC(=O)NCCSCc2ccccc2Cl)S(C)(=O)=O)cc1,8,-16%,-24%,-4%,1,0%
C=C1CCN([C@@H](CC(C)C)C(=O)NCCC(C)C)S(=O)(=O)c2ccccc21,-50*,17%,-17%,0%,-24,/
CC1CN(CCOc2ccccc2C(C)C)CC(C)O1 (stereo not drawn),-69*,11%,-24%,0%,-26,0%
OC(C#CCN1CCCC1)(c1ccccc1)c1ccccc1,-12,15%,-15%,-17%,-36,0%
COc1ccc(CN2C(=O)C(Cc3ccccc3)Nc3ncnc(N4CCCCC4)c32)cc1 (stereo not drawn),-53*,-24%,i,-22%,-24,0%
Cc1ccc(-c2nn(-c3ccccc3)cc2/C=N/NS(=O)(=O)c2ccccc2)cc1,-54*,-7%,i,78%,-10,0%
COc1ccccc1-n1cnnc1SC(C)C(=O)Nc1ccc(NC(C)=O)cc1 (stereo not drawn),4,13%,i,-8%,9,0%
Clc1ccc(-c2noc(CN3CCN(c4ccccc4)CC3)n2)cc1,0,12%,-31%[57.5 µM],3%,-6,0%
O=C(CSc1ccccn1)Nc1ccc(Cl)cn1,-8,-18%[11.4 µM],i,36%,0,0%
O=C(CCNC(=O)c1ccc([N+](=O)[O-])cc1)Nc1cccc(S(=O)(=O)N2CCCCCC2)c1,?,22%,-40%,2%,0,0%
CCn1c(SCC(O)c2ccccc2)nnc1-c1ccccc1 (stereo not drawn),3,23%,i,11µM*,0,-1%
Cc1ccc(Cl)cc1NC(=O)CSC(N)=O,-68*,?,-11%[57.5 µM],-19%,-1,0%
SMILES,DRD3 antagonist,RGS4 inhibitor,PTHR1 agonist,BRCA1 expr act,D3 ag,B2AR arrestin
O=[N+]([O-])c1ccc(N2CCc3ccccc3C2)nc1,0,-5%,-12%,11µM*,0,0%
CCC(=O)N1c2ccccc2CC1C(=O)NCc1cc(OC)ccc1OC (stereo not drawn),/,14%,i,/,1,/
O=C1CCn2nc(-c3ccc(Cl)cc3)cc2N1,10,-14%,-19%,4µM*,1,0%
CN(CC(=O)Nc1c(Cl)cccc1Cl)C(=O)c1n[nH]c2ccccc12,3,9%,i,15%,11,-1%
CC(C)C(=O)Nc1ccccc1C(=O)OCC(=O)c1ccc2c(c1)OCCO2,26,-18%,-5%,-1%,3,1%
Cc1ccnc(N2C3CCC2CC(O)(c2ccccc2)C3)n1 (stereo not drawn),-7,-3%,-20%,-16%,4,0%
Cc1ccc(C(=O)O)cc1N1CCCC1=O,-51*,1%,25%,0%,-5,0%
O=C(Cn1cnc2c(oc3ccccc32)c1=O)c1ccccc1,-17,10%,-19%,7.1µM*,3,0%
Nc1nccc(N2CCCCC2)n1,-6,/,i,1%,1,/
O=C(CCc1nc(-c2ccccc2F)no1)NC1CCN(Cc2ccccc2)CC1,-51*,9%,i,-10%,-1,3%
COc1ccc(C(=O)C(CCCCC(CN(C)C)C(=O)c2ccc(OC)cc2)CN(C)C)cc1 (stereo not drawn),?,-20%,i,-60%,-13,3%
COc1ccc(CNc2nc(Cl)nc3nc[nH]c23)cc1,/,0%,/,-2%,/,/
CCc1nc2ccc(C(=O)Nc3cccc(OCC(=O)N(C)C)c3)cn2c1N(C)Cc1ccc(OC)cc1,41,/,i,-6%,7,/
COc1ccc(-c2nc3scc(CCNS(=O)(=O)c4ccc5c(c4)OCCO5)n3n2)cc1OC,/,5%,-5%,/,9,/
CCCCN(CC)CCNC(=O)CCC(=O)Nc1ccc2nc(N3CCN(C)CC3)cc(C)c2c1,-57*,18%[11.4 µM],7%,-8%,1,-1%
CSc1ccccc1C(=O)C1CCCN(Cc2c(C)n(C)n(-c3ccccc3)c2=O)C1 (stereo not drawn),0,-1%,15%,-21%,-21,-1%
O=C(NCCN1CCCCC1)Nc1ccc(F)cc1,-23,6%,i,-1%,-10,0%
Cc1nc2ccccc2nc1N/N=C/c1ccc(O)cc1,-7,-32%,i,7.9µM*,-5,0%
Cn1c(SCC(N)=O)nc2c([nH]c3ccccc32)c1=O,/,10%,i,/,1,/
COCCn1c(=S)[nH]c2cc(C(=O)NCc3ccccc3)ccc2c1=O,-66*,/,i,-2%,-6,/
O=C(CCN1C(=O)COc2ccccc21)NCCN1CCOCC1,9,-2%,i,6%,6,-1%
O=C(NCCN1CCOCC1)c1noc2c1CCc1ccccc1-2,5,20%,-31%[57.5 µM],7.9µM*,-18,0%
